# Screening results deposited in PubChem BioAssay by National Center for Advancing Translational Sciences (NCATS).
# FEN1 inh – qHTS Assay for the Inhibitors of Human Flap endonuclease 1 (FEN1); P39748; Recombinant FEN1 flap cleavage, fluorescence, 15 min; Potency, µM (top dose mostly 114 µM), without a hit: at the top dose activity change, negative = inhibition, hits mostly inhibitors; 390,000 tested, 0.35% active; AID 588795, 2011; also: % is scaled to controls: 0 for no effect and ±100 for the full control effect; nearly all actives have a fitted effect of over 65% in size
#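 With each library titrated from low to high concentration, compounds met 10 nM FEN1 for 15 min at room temperature before 50 nM substrate was added; readings at 0 and 15 min fed four-parameter Hill curve fits.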
# Pol iota inh – qHTS for Inhibitors of Polymerase Iota; DNA polymerase iota (Homo sapiens), Q9UNA4; Pol iota fluorescent replication assay, 10 min; Potency, µM (highest dose often 115 µM), for inactives: at the highest dose activity, negative = inhibition, most hits filed as inhibitors; 390,000 tested, 1% active; AID 588590, 2011
#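 Pol iota at 10 nM preincubated 15 min with compounds at room temperature; reaction started with fluorescent substrate, 50 nM final. Fluorescence read kinetically at 0 and 10 min; buffer-only wells as negative control.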
# POLK inh – qHTS for Inhibitors of Polymerase Kappa | 400,000 tested, 0.53% active | AID 588579, 2011 | Potency, µM (titrated, usually from 107 µM), for inactives: top-dose activity, negative = inhibition, actives largely listed as inhibitors | purified Pol kappa, fluorescent DNA synthesis assay, 10 min | DNA polymerase kappa (Homo sapiens), Q9UBT6; also: % is scaled to controls: 0 for no effect and ±100 for the full control effect
#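 50 nM final substrate added after 15 min RT preincubation of 10 nM Pol kappa with compound; fluorescence read at 0 and 10 min.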
# Pol eta inh – qHTS for Inhibitors of Polymerase Eta. 390,000 tested, 1.2% active. AID 588591, 2011. Potency, µM (titrated, usually from 114 µM), without a hit: at the highest dose activity change, negative = inhibition, most hits filed as inhibitors. DNA polymerase eta (Homo sapiens), Q9Y253. recombinant Pol eta, fluorescent DNA replication assay; also: % is scaled to controls: 0 for no effect and ±100 for the full control effect
# Target sequence (Q9Y253 whole entry, looked up): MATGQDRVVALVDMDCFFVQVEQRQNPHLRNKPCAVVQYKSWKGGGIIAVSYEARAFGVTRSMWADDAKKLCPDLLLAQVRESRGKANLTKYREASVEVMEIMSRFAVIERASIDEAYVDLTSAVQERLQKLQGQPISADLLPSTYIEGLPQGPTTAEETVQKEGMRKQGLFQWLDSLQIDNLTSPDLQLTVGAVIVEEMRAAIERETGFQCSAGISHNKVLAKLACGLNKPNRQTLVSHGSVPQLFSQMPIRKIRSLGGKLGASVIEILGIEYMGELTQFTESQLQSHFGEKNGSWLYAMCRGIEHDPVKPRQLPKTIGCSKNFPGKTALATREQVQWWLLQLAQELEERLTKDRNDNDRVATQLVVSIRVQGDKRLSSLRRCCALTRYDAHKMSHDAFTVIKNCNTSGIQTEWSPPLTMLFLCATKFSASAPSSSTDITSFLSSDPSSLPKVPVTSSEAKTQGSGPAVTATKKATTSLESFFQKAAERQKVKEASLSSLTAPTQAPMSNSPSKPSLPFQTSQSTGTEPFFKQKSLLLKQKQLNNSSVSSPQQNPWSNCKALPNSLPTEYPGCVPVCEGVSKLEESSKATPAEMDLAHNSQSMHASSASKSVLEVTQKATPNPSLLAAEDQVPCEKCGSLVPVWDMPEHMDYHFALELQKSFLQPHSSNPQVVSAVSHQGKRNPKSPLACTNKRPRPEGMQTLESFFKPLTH
#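 Fluorescent replication assay: 50 nM final substrate added after a 15 min room-temperature compound preincubation with 10 nM enzyme. Signal taken at 0 min and again at 10 min.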
# Pol beta inh – qHTS Assay for Inhibitors of DNA Polymerase Beta | AID 485314, 2010 | 340,000 tested, 1.3% active | Potency, µM (highest dose often 114 µM), for inactives: at the top dose activity change, negative = inhibition, usual class: inhibitors | Pol beta primer extension/strand displacement, fluorescence kinetic | P06746; also: % is scaled to controls: 0 for no effect and ±100 for the full control effect
#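 Pol beta (10 nM) was preincubated with compound for 15 min at room temperature. The reaction was then started with 50 nM substrate and read immediately and after a further 10 min at room temperature.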
# WRN inhibitor – qHTS for Inhibitors of WRN Helicase. Bifunctional 3'-5' exonuclease/ATP-dependent helicase WRN (Homo sapiens), Q14191. WRN helicase unwinding, fluorescent forked duplex, kinetic. Potency, µM (highest dose often 114 µM), without a hit: top-dose activity change, negative = inhibition, hits mostly inhibitors. 360,000 tested, 0.46% active. AID 651768, 2012; also: % is scaled to controls: 0 for no effect and ±100 for the full control effect; nearly all actives have a fitted effect of over 55% in size
#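 Enzyme (20 nM final) and test compound sit together 15 min at room temperature before substrate addition. Substrate is a single-forked duplex oligonucleotide (100 nM) labelled with fluorophore and quencher, with 2 mM ATP; helicase unwinding raises red fluorescence, read kinetically.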
# * marks the source's active call; other numbers are inactive results; ? = inconclusive; . = no result shown; [ ] = another dose, or the depositor's remark. Only some compounds are listed: those with a hit (about 2.4% of all), similar ones and a draw of the others. Calls follow the shape of the dose curve; as a rule, active = well fitted curve in the direction sought with a large enough effect; inconclusive = small, poorly fitted or top-dose-only effect, or another doubt; inactive = no such curve, though single readings can be large; an effect the other way counts as inactive or inconclusive. Potency is read from the fitted curve at half-maximal effect.
SMILES,FEN1 inh,Pol iota inh,POLK inh,Pol eta inh,Pol beta inh,WRN inhibitor
COc1cc(NC(=O)c2ccccc2)ccc1NC(=O)c1cc2ccccc2o1,5%,58%,4%,-17%,3%,16%
O=C(OC[C@H]1O[C@@H](OC(=O)c2cc(O)c(O)c(OC(=O)c3cc(O)c(O)c(O)c3)c2)[C@H](OC(=O)c2cc(O)c(O)c(OC(=O)c3cc(O)c(O)c(O)c3)c2)[C@@H](OC(=O)c2cc(O)c(O)c(OC(=O)c3cc(O)c(O)c(O)c3)c2)[C@@H]1OC(=O)c1cc(O)c(O)c(OC(=O)c2cc(O)c(O)c(O)c2)c1)c1cc(O)c(O)c(OC(=O)c2cc(O)c(O)c(O)c2)c1,-83%,-104%,-99%,.,.,.
O=C(COC(=O)c1cccc(Br)c1)NCc1ccco1,-1%,25µM*,?,79µM*,.,?
Cc1ccc(-c2nc3ncccc3o2)cc1NC(=O)c1ccccc1Br,-4%,35%,-5%,-25%,-23%,.
CC1(C)C(=O)Nc2ccccc2N1C(=O)COc1ccccc1C#N,-1%,35µM*,?,?,.,-3%[11.6 µM]
COc1ccc(S(=O)(=O)N2CCc3ccccc32)cc1C(=O)Nc1ccc(C(N)=O)cc1,8%,89µM*,-10%,-12%,.,6%
COc1cc(/C=C2\SC(=S)N(NS(=O)(=O)c3ccccc3)C2=O)cc(OC)c1OC,-16%,-4%,-16%,1%,30%,-27%
CNC(=O)Oc1ccc2c(c1)C1(C)CCN(C)C1N2C (configuration not stated),.,.,-9%[19.4 µM],.,.,.
Cc1ccc(/C=N/n2c(-c3ccccn3)n[nH]c2=S)o1,-20%,50µM*,-25%,-11%,-26%,-7%
Cc1ccnc(SCC(=O)Nc2sccc2C#N)n1,-3%,?,?,-27%,32µM*,4%[11.6 µM]
CC(C)(C)OC(=O)N1CCC(c2c(C(=O)NCCN3CCCC3)cnn2-c2ccc(Cl)cc2)CC1,0%,36%,0%,-13%,9%,.
Cc1cc(C)cc(N2Cc3ccccc3C2)c1,-4%,24%,2%,-18%,18%,-5%
CCCCCCCCCCCCCCCC[n+]1cccc2ccccc21,79µM*,?,-16%,-23%,27%,?
CC1=C/C(=C(\c2ccc(O)c(C)c2)c2ccccc2S(=O)(=O)O)C=CC1=O,3%,40%,-5%,-7%,?,17%
COc1ccc(C2CC(c3ccccc3)Oc3cc4c(cc32)OCO4)cc1 (configuration not stated),?,?,-2%,.,.,.
COC(=O)/C=C/c1ccc2c(c1)S(=O)(=O)N(C1CCCC1)[C@H]2CC(=O)OC,-5%,29%,3%,.,.,.
O=C1c2ccccc2C(=O)c2c(NCc3cccnc3)cccc21,-18%,9%,-12%,-1%,-2%,-20%
O=c1c2cccc3c2c(nn1CN1CCOCC1)-c1ccccc1-3,?,-2%,-11%,7%,12%,-3%
O=C(C1CCN(S(=O)(=O)Cc2ccccc2)CC1)N1CCN(c2ccccc2)CC1,-3%,27%,9%,-17%,8%,.
O=C(NNc1ccccc1F)c1sccc1Cl,-6%,12%,6%,.,.,.
CN(C)c1ccc(/C=C2\SC(=O)N(CCc3nnc(N)s3)C2=O)cc1,2%,50µM*,-18%,-11%,?,-12%
COc1ccc(C2C=C(c3ccccc3)Nc3nc(NS(=O)(=O)c4ccccc4)nn32)cc1 (configuration not stated),-14%,18%,-10%,89µM*,12%,.
COC(=O)c1ccc(NC(=O)N2CCc3c([nH]c4ccccc34)C2c2ccc(C)cc2)cc1 (configuration not stated),-6%,-14%,-2%,.,10%,.
COc1ccc(S(=O)(=O)N2CCN(CC(=O)c3ccc(O)c(O)c3)CC2)cc1,-11%,?,32µM*,?,?,-6%[11.6 µM]
CN(CC(=O)O)c1ccc(C=O)cc1,-10%,-16%,-17%,.,.,.
SMILES,FEN1 inh,Pol iota inh,POLK inh,Pol eta inh,Pol beta inh,WRN inhibitor
C#CC(N)CCC(=O)O (configuration not stated),.,8%[58.9 µM],-3%[60.1 µM],-2%[57.1 µM],12%[57.1 µM],.
C/C(=N\NC(=O)c1cc2ccccc2cc1O)c1ccc(C)o1,-5%,?,-23%,-4%,79µM*,-29%
COc1ccc(-c2nc3c(c(SCC(=O)N4CCCCC4)n2)Cc2c(CO)cnc(C)c2O3)cc1,-6%,-7%,1%,-3%,5%,.
O=C(CN1CCOCC1)Nc1ccccc1C(=O)O,-7%,79µM*,-7%,-4%,1%,0%[57.1 µM]
CCOc1ccc(C(=O)NCc2nc3cccnc3n2Cc2cccc(OC)c2)cc1,17%,-6%,-14%[60.1 µM],-6%,-9%,.
CCOC(=O)c1sc2nc3c(SCC(=O)O)cc(C(=O)c4ccccc4O)cn3c(=O)c2c1C,?,?,-24%,?,3.2µM*,2%[57.1 µM]
CCc1ccc(N=C2NC(=O)CC(C(=O)Nc3ccc(OC)cc3)S2)cc1 (configuration not stated),-2%,-8%,-17%,?,18µM*,.
Cc1ccc(Nc2ncnc3c2nc2n3CCCC2)c(Br)c1,11%,2%,-10%,-16%,0%,.
COc1ccc(-c2c(C)c3ccc(O)c(CN4CCC(C)CC4)c3oc2=O)cc1OC,-6%,-18%,-7%[60.1 µM],2%,5%,.
CS(=O)(=O)N(CC(=O)NCc1ccco1)c1ccc(OCc2ccccc2)cc1,-7%,?,-13%,-13%,16µM*,-9%
Cc1ccc(S(=O)(=O)NN=Cc2c(O)ccc3ccccc23)cc1,.,.,.,-19%,.,0%
Cc1ccc(C(=O)Nc2nnc(S(=O)(=O)N3CCCc4ccccc43)s2)cc1,23%,100%,-11%,89µM*,?,.
CC12CCC=CC1C(c1ccc3ccccc3c1C=Cc1ccccc1)N(Cc1ccccc1)C2=O (configuration not stated),-13%,31%,-4%,.,.,.
O=C(Nc1ccc(C(=O)O)cc1)/C(=C\c1ccco1)NC(=O)c1ccccc1,3%,66%,-1%,11%,?,11%
COc1ccccc1C(=O)Nc1ccc2c(c1)C(=O)NC2=O,-1%,12%,-16%,-13%,56µM*,-20%
COc1ccc(NC(=O)Cc2cccs2)cc1S(=O)(=O)N1CCCCC1,-5%,72%,-4%,-20%,.,-11%
O=C(O)c1ccc(Cn2ccc3ccccc32)o1,1%,10%,-10%,45µM*,?,-8%
